Results from the supplement of paper PMC13380429.

Each molecule was assayed on Vero E6 infected with SARS-CoV-2 (assay: inhibition of SARS-CoV-2 cytopathic effect; higher = more antiviral protection, active = above 15). Settings: 10000 nM; 48 h.
With CNC1CC(c2ccc(Cl)c(Cl)c2)c2ccccc21 (centres undefined) [indatraline] the “inhibition of SARS-CoV-2 cytopathic effect” value (shortened to “inhibition”) was -10.8% (inactive).
O=C1c2ccccc2C(Cc2ccncc2)(Cc2ccncc2)c2ccccc21 was tested, and the “inhibition” value was -3.65% (inactive).
In the case of N#Cc1c(N)nc(SCc2csc(-c3ccc(Cl)cc3)n2)c(C#N)c1-c1ccc(OCCO)cc1 [capadenoson], the “inhibition” value is reported as -3.59% (inactive).
For NC(=O)c1ncn([C@@H]2O[C@H](CO)[C@@H](O)[C@H]2O)c1O [mizoribine], the “inhibition” value was -1.77% (inactive).
In the case of Cc1cnc(-c2cnc(NCCNc3ccc(C#N)cn3)nc2-c2ccc(Cl)cc2Cl)[nH]1, the “inhibition” value is reported as 12.1% (inactive).
Cc1cccc(C)c1NC(=O)/N=C1\CCCN1C [xilobam] was tested, and the “inhibition” value was 1.68% (inactive).
O=[N+]([O-])c1cccc2cn[nH]c12 [7-nitroindazole] was tested, and the “inhibition” value was -1.2% (inactive).
Cc1cc2sc(NC(=O)Cc3ccccc3)nc2cc1Cl was tested, and the “inhibition” value was 3.87% (inactive).
With CC(CNC(=O)c1cccnc1)NC(=O)c1cccnc1 (centres undefined) [nicaraven] the “inhibition” value was -0.45% (inactive).
With Nc1nc(O)c2nc(Br)n([C@@H]3O[C@@H]4COP(=O)(O)O[C@H]4[C@H]3O)c2n1 [8-bromo-cGMP] the “inhibition” value was 1.61% (inactive).
With C[C@H]1[C@H](C)CC[C@]2(C(=O)O)CC[C@]3(C)C(=CC[C@@H]4[C@@]5(C)C[C@@H](O)[C@H](O)[C@@](C)(CO)[C@@H]5CC[C@]43C)[C@H]12 [asiatic-acid] the “inhibition” value was -3.69% (inactive).
COc1cc(-n2c(=S)[nH]c3ccccc3c2=O)c(Cl)cc1Cl [mdivi-1] was tested, and the “inhibition” value was -1.37% (inactive).
With CO/N=C(\C(=O)N[C@@H]1C(=O)N2C(C(=O)OCOC(=O)C(C)(C)C)=C(/C=C\c3scnc3C)CS[C@H]12)c1csc(N)n1 [cefditoren-pivoxil] the “inhibition” value was -0.51% (inactive).
Nc1ncnc2c1c(-c1ccc(Cl)cc1)nn2-c1cccc(-c2cnnn2Cc2cccc(-c3ccccc3)c2)c1 was tested, and the “inhibition” value was -0.83% (inactive).
For CNc1nc(NCc2ccc(NS(C)(=O)=O)cc2Cl)cc(-c2ccccn2)n1, the “inhibition” value was 2.16% (inactive).
With N#C/C(=C\c1ccc(O)c(O)c1)C(=O)OCCc1cccs1 the “inhibition” value was 1.2% (inactive).
CN1CCN(CC(=O)N2c3ccccc3C(=O)Nc3cccnc32)CC1 [pirenzepine] was tested, and the “inhibition” value was -1.86% (inactive).
Cc1cc(Nc2ncnc3ccc(-c4ccc(CNCCS(C)(=O)=O)o4)cc23)ccc1Oc1ccn2ncnc2c1 [HER2-Inhibitor-1] was tested, and the “inhibition” value was 3.1% (inactive).
CC[C@H](C)[C@@H]1NC(=O)[C@H](Cc2ccc(OC)cc2)NC(=O)CCCSC[C@@H](C(=O)N2CCC[C@H]2C(=O)N[C@@H](CC(C)C)C(=O)NCC(N)=O)NC(=O)[C@H](CC(N)=O)NC(=O)[C@H](CCC(N)=O)NC1=O [carbetocin] was tested, and the “inhibition” value was -1.25% (inactive).
O=C(c1ccc(F)cc1)C1CCN(CCn2c(=S)[nH]c3ccccc3c2=O)CC1 [altanserin] was tested, and the “inhibition” value was 1% (inactive).
For N=C(N)c1ccc(/N=N/Nc2ccc(C(=N)N)cc2)cc1 [diminazene-aceturate], the “inhibition” value was 2.42% (inactive).
For O=S(=O)(O)CCS [mesna], the “inhibition” value was 0.95% (inactive).
CC(=O)c1cnc2ccc(-c3cc(Cl)c(O)c(Cl)c3)nc2c1N[C@H]1CC[C@H](CN(C)C)CC1 was tested, and the “inhibition” value was -5.46% (inactive).
In the case of NC(=O)[C@@H](CC1CC1)[C@@H](CCC(F)(F)F)C(=O)N[C@H]1N=C(c2ccccc2)c2cccc(F)c2NC1=O, the “inhibition” value is reported as -5.54% (inactive).
CC[C@@]1([C@H]2O[C@H]([C@H]3O[C@@](O)(CO)[C@H](C)C[C@@H]3C)C[C@H]2C)CC[C@H]([C@@]2(C)CC[C@]3(C[C@H](O)[C@@H](C)[C@@H]([C@H](C)[C@H](OC)[C@@H](C)C(=O)O)O3)O2)O1 was tested, and the “inhibition” value was 52.5% (active).
For C[C@H](N)C(=O)N[C@@H](CCC(N)=O)C(=O)O [dipeptamin], the “inhibition” value was 0.66% (inactive).
In the case of CC(=O)Oc1ccccc1C(=O)Oc1cccc(CO[N+](=O)[O-])c1, the “inhibition” value is reported as 3.31% (inactive).
For C[C@H]1O[C@@H](O[C@H]2[C@@H](O)C[C@H](O[C@H]3[C@@H](O)C[C@H](O[C@H]4CC[C@@]5(C)[C@H](CC[C@@H]6[C@@H]5C[C@@H](O)[C@]5(C)[C@@H](C7=CC(=O)OC7)CC[C@]65O)C4)O[C@@H]3C)O[C@@H]2C)C[C@H](O)[C@@H]1O [digoxin], the “inhibition” value was -14.5% (inactive).
With O=S(=O)(O)c1ccc(-c2c3nc(c(-c4ccc(S(=O)(=O)O)cc4)c4ccc([nH]4)c(-c4ccc(S(=O)(=O)O)cc4)c4nc(c(-c5ccc(S(=O)(=O)O)cc5)c5ccc2[nH]5)C=C4)C=C3)cc1 the “inhibition” value was -7.03% (inactive).
In the case of CCC(=O)OCC(=O)[C@@]1(OC(=O)CC)[C@@H](C)C[C@H]2[C@@H]3CCC4=CC(=O)C=C[C@]4(C)[C@@]3(Cl)[C@@H](O)C[C@@]21C [beclomethasone-dipropionate], the “inhibition” value is reported as -6.97% (inactive).
With NC[C@@H](O)CC(=O)O [aminohydroxybutyric-acid] the “inhibition” value was -0.71% (inactive).
For CC(=O)[C@H]1CC[C@H]2[C@@H]3CC[C@H]4C[C@H](O)CC[C@]4(C)[C@H]3C(=O)C[C@]12C [alfaxalone], the “inhibition” value was -4.57% (inactive).
With Cc1cc(C)cc(NC(=O)Cc2ccc(OC(C)(C)C(=O)O)cc2)c1 [efaproxiral] the “inhibition” value was -1.51% (inactive).
In the case of O=C(O)[C@H](O)c1ccccc1 [mandelic-acid], the “inhibition” value is reported as -2.37% (inactive).
For C[C@@H]1CN(Cc2ccc(F)cc2)[C@@H](C)CN1C(=O)c1cc2c(C(=O)C(=O)N(C)C)cn(C)c2cc1Cl [talmapimod], the “inhibition” value was -1.11% (inactive).
For Cc1ccc(-c2csc3ncnc(SCCC(=O)O)c23)cc1, the “inhibition” value was 1.11% (inactive).
CC12CCC(C(=O)N(CCCCN3CCN(c4ccccn4)CC3)C1=O)C2(C)C (centres undefined) [piricapiron] was tested, and the “inhibition” value was 1.64% (inactive).
With CCC1=C[C@@H]2CN3CCc4c([nH]c5ccccc45)[C@@](C(=O)OC)(C2)[C@@H]13 [catharanthine] the “inhibition” value was 2.81% (inactive).
In the case of O=C(NC1CCN(CCc2c[nH]c3ccccc23)CC1)c1ccccc1 [indoramin], the “inhibition” value is reported as -4.57% (inactive).
